The record followed here is PubChem BioAssay.

A number with no mark means an inactive call. For part of these data: Entries with a potency or affinity are not part of this list. Active and inactive are the calls of the source. Unless noted, how the calls were made is not given here.

Assay [1] in a line: antimalarial activity against Dd2 strain (AID 2302;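 active means growth inhibition above 50% at the single 2 µM test dose, taken to imply half-maximal potency below 2 µM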;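 further: 0% = DMSO untreated growth and 100% = chloroquine plus artemisinin killed control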). The conditions noted are these: P. falciparum Dd2 in RBCs, LDH growth readout, 72 h; at 2 µM; active compounds read high.
Assay [2] can be described thus: HepG2 cytotoxicity, primary screen, cytotoxicity control for P. falciparum antimalarial project, cell-based, ATP luminescence (AID 2303;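 active means inhibition above 50%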;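 further: 0% = DMSO wells and 100% = digitonin-killed cells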). The conditions noted are these: HepG2 viability, 24-48 h, at 10 µM, active compounds read high.
For assay [3], the target named is L-lactate dehydrogenase (Plasmodium falciparum (isolate CDC / Honduras)) (UniProt Q27743). As to the kind of experiment: PfLDH activity inhibition – cell lysate, 3D7 strain, counter-screen for P. falciparum growth inhibition project (AID 2304).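 Further: 0% = vehicle and 100% = reference inhibitor.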 The conditions noted are these: P. falciparum 3D7 crude extract, LDH APAD/NBT absorbance; at 2 µM; active compounds read high.
Assay [4] can be described thus: inhibition of 3D7 malaria parasite growth – strain 3D7 (AID 2306).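 Further: 0% = DMSO wells and 100% = chloroquine plus artemisinin control wells.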 The conditions noted are these: P. falciparum 3D7 erythrocytic growth, LDH absorbance, 72 h; at 2 µM; active compounds read high.
Assay [5] deals with Calcium-dependent protein kinase 1 (Plasmodium falciparum (isolate 3D7)) (UniProt P62344). The assay can be described thus: PfCDPK1 kinase inhibitors, biochemical, TCAMS library (AID 1159585; cut-off not given, nearly all actives have IC50 up to about 0.98 µM;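 further: inhibitors leave more ATP so luminescence rises with inhibition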). The conditions noted are these: recombinant PfCDPK1, Kinase-Glo ATP depletion luminescence.
The target in assay [6] is Plasmodium falciparum protein kinase 6 (PK6, PF3D7_1337100) (UniProt Q8IDW1). As to the kind of experiment: PfPK6 kinase inhibitors, biochemical, TCAMS library (AID 1159586). The conditions noted are these: recombinant PfPK6, Kinase-Glo ATP depletion luminescence.
Assay [7] has as its target Protein kinase 7 (PK7), Plasmodium falciparum 3D7 (PF3D7_0213400) (UniProt Q7YTF7). As to the kind of experiment: inhibition of Plasmodium PK7 catalytic activity – biochemical, TCAMS antimalarial set, Kinase-Glo luminescence (AID 1159587). The conditions noted are these: recombinant PfPK7, Kinase-Glo ATP depletion luminescence.
The target of assay [8] is Calcium-dependent protein kinase 4 (Plasmodium falciparum (isolate 3D7)) (UniProt Q8IBS5). The assay can be described thus: PfCDPK4 kinase inhibitors, biochemical, TCAMS library (AID 1159588; cut-off not given, nearly all actives have IC50 up to about 0.91 µM). As to conditions: recombinant PfCDPK4, Kinase-Glo ATP depletion luminescence.
Chain of Calcium-dependent protein kinase 4 (Plasmodium falciparum (isolate 3D7)) (Q8IBS5 whole entry, looked up): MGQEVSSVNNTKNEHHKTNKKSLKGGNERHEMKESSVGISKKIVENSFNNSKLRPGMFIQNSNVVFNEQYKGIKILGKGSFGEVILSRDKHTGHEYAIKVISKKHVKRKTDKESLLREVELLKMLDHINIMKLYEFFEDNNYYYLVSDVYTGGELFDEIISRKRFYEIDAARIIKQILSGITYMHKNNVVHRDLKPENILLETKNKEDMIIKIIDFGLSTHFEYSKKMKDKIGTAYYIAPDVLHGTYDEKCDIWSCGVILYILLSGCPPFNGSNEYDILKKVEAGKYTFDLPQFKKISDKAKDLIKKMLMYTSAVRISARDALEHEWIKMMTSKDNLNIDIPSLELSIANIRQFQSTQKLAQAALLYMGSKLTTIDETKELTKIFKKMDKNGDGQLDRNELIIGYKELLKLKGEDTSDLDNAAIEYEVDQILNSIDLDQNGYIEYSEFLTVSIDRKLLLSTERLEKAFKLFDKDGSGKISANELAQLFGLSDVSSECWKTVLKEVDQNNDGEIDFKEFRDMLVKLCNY

Chain of Plasmodium falciparum protein kinase 6 (PK6, PF3D7_1337100) (Q8IDW1 1-305): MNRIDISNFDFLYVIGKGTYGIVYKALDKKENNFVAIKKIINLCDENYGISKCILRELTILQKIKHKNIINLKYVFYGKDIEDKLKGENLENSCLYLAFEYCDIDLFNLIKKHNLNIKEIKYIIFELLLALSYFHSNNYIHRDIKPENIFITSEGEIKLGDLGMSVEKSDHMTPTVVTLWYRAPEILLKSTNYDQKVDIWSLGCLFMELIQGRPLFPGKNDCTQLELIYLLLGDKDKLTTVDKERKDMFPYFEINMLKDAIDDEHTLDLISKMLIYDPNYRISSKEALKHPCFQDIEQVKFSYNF
Chain of L-lactate dehydrogenase (Plasmodium falciparum (isolate CDC / Honduras)) (Q27743 whole entry, looked up): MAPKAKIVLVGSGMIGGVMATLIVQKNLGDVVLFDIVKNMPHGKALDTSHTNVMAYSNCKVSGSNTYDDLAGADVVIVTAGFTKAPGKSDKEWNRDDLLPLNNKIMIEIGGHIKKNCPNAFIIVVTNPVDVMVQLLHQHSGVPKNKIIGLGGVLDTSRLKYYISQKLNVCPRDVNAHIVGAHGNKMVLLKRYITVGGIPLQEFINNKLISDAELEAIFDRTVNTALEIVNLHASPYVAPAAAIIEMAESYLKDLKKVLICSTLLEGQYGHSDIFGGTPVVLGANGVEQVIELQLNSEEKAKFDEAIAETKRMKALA
Chain of Protein kinase 7 (PK7), Plasmodium falciparum 3D7 (PF3D7_0213400) (Q7YTF7 1-343): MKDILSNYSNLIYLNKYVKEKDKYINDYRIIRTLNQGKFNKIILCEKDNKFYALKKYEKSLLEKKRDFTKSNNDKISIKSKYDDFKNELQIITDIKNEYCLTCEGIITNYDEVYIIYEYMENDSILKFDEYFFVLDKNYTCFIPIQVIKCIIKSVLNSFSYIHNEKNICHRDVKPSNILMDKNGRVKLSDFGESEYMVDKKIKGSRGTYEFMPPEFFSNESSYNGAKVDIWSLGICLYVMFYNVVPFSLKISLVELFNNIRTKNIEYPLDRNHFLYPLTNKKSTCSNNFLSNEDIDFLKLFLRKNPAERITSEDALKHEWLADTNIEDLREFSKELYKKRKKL
Chain of Calcium-dependent protein kinase 1 (Plasmodium falciparum (isolate 3D7)) (P62344 whole entry, looked up): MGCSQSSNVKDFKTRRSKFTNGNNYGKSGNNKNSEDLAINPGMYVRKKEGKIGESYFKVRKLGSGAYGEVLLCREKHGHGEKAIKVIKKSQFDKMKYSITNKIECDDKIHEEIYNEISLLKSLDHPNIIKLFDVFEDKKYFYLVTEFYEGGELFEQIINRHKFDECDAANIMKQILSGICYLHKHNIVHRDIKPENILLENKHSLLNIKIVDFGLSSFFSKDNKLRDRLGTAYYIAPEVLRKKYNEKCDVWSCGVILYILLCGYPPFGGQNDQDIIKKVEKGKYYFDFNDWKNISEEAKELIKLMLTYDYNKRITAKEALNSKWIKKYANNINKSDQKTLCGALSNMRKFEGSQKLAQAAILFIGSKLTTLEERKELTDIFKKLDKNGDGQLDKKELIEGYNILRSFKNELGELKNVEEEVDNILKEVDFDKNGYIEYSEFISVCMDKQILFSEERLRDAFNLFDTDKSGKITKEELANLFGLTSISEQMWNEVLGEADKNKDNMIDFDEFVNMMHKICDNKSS

Take `CCOc1cc(NC(=O)Nc2ccnc3ccccc23)cc(OC)c1`: the growth inhibition in assay [1] was 73% (active); in assay [4], 98% (active). Moreover, the inhibition is -7% in assay [2] and 3% in assay [3]. Moreover, the outcome in assay [5], in assay [6], in assay [7] and in assay [8] was inactive.

`O=C(Nc1cccc(C2=NCCCN2)c1)Nc1cccc(C2=NCCCN2)c1`: the growth inhibition in assay [1] is 70% (active); in assay [4], 81% (active). Besides, the values for the inhibition in assay [2] and in assay [3] were 5% and -6%, respectively. Also, the result in assay [5], in assay [6], in assay [7] and in assay [8] was inactive.

For `CN1CCN(c2ccnc3ccc(NC(=O)Nc4cccc(C#N)c4)cc23)CC1`, the growth inhibition in assay [1] was 96% (active); in assay [4] it was 99% (active). Further, the inhibition in assay [2] was 11%; in assay [3] it was -1%. For the same compound, the outcome in assay [5], in assay [6], in assay [7] and in assay [8] was inactive.

As for `COc1ccc2nccc([C@@H](O)CN3CCC(NC(=O)Cc4ccc(Br)c5ccccc45)CC3)c2c1`, the growth inhibition in assay [1] is 40%; in assay [4], 98% (active). Further, the inhibition in assay [2] was 10%; in assay [3], -2%. Moreover, the result in assay [5], in assay [6], in assay [7] and in assay [8] was inactive.

As for `COc1cccc(CCc2nc3c(N4CCC(Cc5ccccc5)CC4)cccc3n2CC2CNCCO2)c1` (centres undefined), the figures for the growth inhibition in assay [1] and in assay [4] were 96% (active) and 94% (active), respectively. Besides, the inhibition in assay [2] and in assay [3] was 4% throughout. The outcome in assay [5], in assay [6], in assay [7] and in assay [8] was inactive.

For `O=C(NC1CCN(Cc2cccc(C(F)(F)F)c2)CC1)c1ccc(-c2cccc(C(F)(F)F)c2)s1`, the growth inhibition in assay [1] is 54% (active); in assay [4], 94% (active). The inhibition in assay [2] was 36%; in assay [3] it was -2%. Moreover, the outcome in assay [5], in assay [6], in assay [7] and in assay [8] was inactive.

Take `C=CCOc1ccccc1CNCC(O)c1cc(Br)cs1` (centres undefined): the growth inhibition in assay [1] was 72% (active); in assay [4], 93% (active). Further, the inhibition was 25% in assay [2] and -4% in assay [3]. For the same compound, the outcome in assay [5], in assay [6], in assay [7] and in assay [8] was inactive.

Regarding `COCCN1CCN(Cc2ccc(-c3ccc(-c4nc5ccc(F)cc5[nH]4)cc3)cc2)CC1`, the growth inhibition in assay [1] is 99% (active); in assay [4] it was 101% (active). The values for the inhibition in assay [2] and in assay [3] were 25% and -2%, respectively. Also, the outcome in assay [5], in assay [6], in assay [7] and in assay [8] was inactive.

For the compound `COc1cc(CS(C)(=O)=O)ccc1Nc1nccc(-c2c(-c3cccc(NC(=O)c4c(F)cccc4F)c3)nn3ccccc23)n1`, the growth inhibition in assay [1] is 71% (active); in assay [4], 92% (active). Moreover, the inhibition in assay [2] was 46%; in assay [3], 3%. For the same compound, the result in assay [5], in assay [6], in assay [7] and in assay [8] was inactive.

For the compound `CC(C)CNCc1cccc(-c2ccc(CNc3ccc4ncccc4c3)cc2)c1`, the growth inhibition in assay [1] is 32%; in assay [4], 94% (active). Further, the inhibition in assay [2] was 13%; in assay [3], -3%. Also, the outcome in assay [5], in assay [6], in assay [7] and in assay [8] was inactive.

Regarding `CCOc1cccc2nc(NCCCNCc3ccc(Cl)c(Cl)c3)cc(NCCCNCc3ccc(Cl)c(Cl)c3)c12`, the growth inhibition in assay [1] was 58% (active); in assay [4], 98% (active). Moreover, the inhibition in assay [2] was 96% (active); in assay [3] it was -5%. In addition, the outcome in assay [5], in assay [6], in assay [7] and in assay [8] was inactive.

`COc1cccc(-c2ccc3c(-c4cccc(S(C)(=O)=O)c4)cnc(N)c3c2)c1`: the figures for the growth inhibition in assay [1] and in assay [4] were 21% and 96% (active), respectively. Also, the inhibition was 45% in assay [2] and -6% in assay [3]. For the same compound, the outcome in assay [5], in assay [6], in assay [7] and in assay [8] was inactive.

For `O=C(Cc1cccc(Cl)c1)Nc1cccc(-c2c[nH]c3nc(Nc4cccc(O)c4)ncc23)c1`, the growth inhibition was 74% (active) in assay [1] and 100% (active) in assay [4]. In addition, the inhibition in assay [2] is 23%; in assay [3], 3%. Moreover, the result in assay [5], in assay [6], in assay [7] and in assay [8] was inactive.

In the case of `CCOc1ccccc1N1CCN(CCCNC(=O)/C(=C/C=C/c2cc3cc(Cl)c(Cl)cc3[nH]2)OC)CC1`, the growth inhibition in assay [1] is 93% (active); in assay [4], 98% (active). Moreover, the inhibition in assay [2] was 45%; in assay [3], -4%. For the same compound, the result in assay [5], in assay [6], in assay [7] and in assay [8] was inactive.

Regarding `CCCN(CCCCCCN(CCC)CCc1ccc(O)c(O)c1)CCc1ccc(O)cc1`, the growth inhibition in assay [1] is 5%; in assay [4] it was 90% (active). In addition, the inhibition in assay [2] was 0%; in assay [3] it was -1%. In addition, the result in assay [5], in assay [6], in assay [7] and in assay [8] was inactive.

`CCC(CCON1C(N)=NC(N)=NC1(C)C)c1ccc(Cl)cc1` (centres undefined): the growth inhibition is 95% (active) in assay [1] and 94% (active) in assay [4]. The inhibition in assay [2] was 66% (active); in assay [3], 1%. The result in assay [5], in assay [6], in assay [7] and in assay [8] was inactive.

As to `COc1cc(C)nc2ccc(NC(=O)Nc3ccc4nc(C)cc(OC)c4c3)cc12`, the growth inhibition is 83% (active) in assay [1] and 102% (active) in assay [4]. Besides, the inhibition in assay [2] was 79% (active); in assay [3], -7%. The outcome in assay [5], in assay [6], in assay [7] and in assay [8] was inactive.

Take `CCc1ccc(NC(=O)c2cccc(CN3CCCN(Cc4ccc(OC)cc4)CC3)c2)cc1`: the growth inhibition was -6% in assay [1] and 97% (active) in assay [4]. For the same compound, the inhibition was 35% in assay [2] and 5% in assay [3]. Besides, the outcome in assay [5], in assay [6], in assay [7] and in assay [8] was inactive.
